High-throughput results (PubChem)
Pf growth 48h – Primary qHTS for delayed death inhibitors of the malarial parasite plastid, 48 hour incubation. P. falciparum luciferase growth in erythrocytes, 48 h. Potency, µM (highest dose often 28.7 µM), hits mostly inhibitors. 310,000 compounds, 5.9% hits
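A one-generation exposure of luciferase-tagged malaria parasites in RPMI 1640/Albumax erythrocyte culture, 37 C and 5% CO2. Inhibition is inferred from decreased luminescence after adding detection reagent.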
Cycloheximide cs – Cycloheximide Counterscreen for Small Molecule Inhibitors of Shiga Toxin. cell reporter, cycloheximide protein synthesis inhibition counterscreen. 300,000 compounds, 12% hits. AID 2314, 2010. max response, %; in the data active means max response mostly above about 13%, no sharp cut-off; inactive means mostly below about 14%; further: read at 38.3 µM for the half of the compounds with a filed dose
LmPK inhibitor – qHTS Assay for Inhibitors of Leishmania Mexicana Pyruvate Kinase (LmPK); Q27686; purified LmPK, Kinase-Glo ATP luminescence, 1 h; Potency, µM (series often up to 57.5 µM), usual class: inhibitors; 290,000 compounds, 0.37% hits
Target sequence (Q27686 whole entry, looked up): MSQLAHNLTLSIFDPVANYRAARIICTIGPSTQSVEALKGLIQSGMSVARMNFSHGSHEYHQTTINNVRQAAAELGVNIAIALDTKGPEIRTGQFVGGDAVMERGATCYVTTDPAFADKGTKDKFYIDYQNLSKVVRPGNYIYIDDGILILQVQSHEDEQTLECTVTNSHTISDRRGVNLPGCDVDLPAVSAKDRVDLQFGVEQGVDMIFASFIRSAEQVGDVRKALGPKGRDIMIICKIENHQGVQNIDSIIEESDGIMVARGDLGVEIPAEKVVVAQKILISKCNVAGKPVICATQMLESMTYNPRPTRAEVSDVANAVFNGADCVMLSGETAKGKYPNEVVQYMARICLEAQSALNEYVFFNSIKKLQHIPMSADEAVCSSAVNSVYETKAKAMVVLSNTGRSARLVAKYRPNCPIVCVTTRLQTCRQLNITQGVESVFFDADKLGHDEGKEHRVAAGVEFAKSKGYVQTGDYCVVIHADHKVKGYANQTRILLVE
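qHTS format; LmPK 0.1 nM; substrates PEP 0.5 mM and ADP 0.1 mM. One-hour room-temperature incubation, then coupled luciferase luminescence; 0.5 nM enzyme wells mark activation.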
Pf growth 96h – Primary qHTS for delayed death inhibitors of the malarial parasite plastid, 96 hour incubation | 320,000 compounds, 6.9% hits | Potency, µM (titrated, usually from 28.7 µM), actives largely listed as inhibitors | AID 504834, 2011 | P. falciparum luciferase reporter growth, 96 h
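Compounds incubated with erythrocytes infected by luciferase-expressing P. falciparum (2% hematocrit, 0.05% parasitemia final) for 96 hours, 37 C in 5% CO2. Growth inhibition scored as decreased luciferase luminescence.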
Shiga inhibitor – A qHTS for Small Molecule Inhibitors of Shiga Toxin. inhibition, % at 38.7 µM. Vero cells, Shiga toxin protein synthesis inhibition reporter. 290,000 compounds, 9.2% hits; in the data active means inhibition mostly above about 28%, no sharp cut-off; inactive means mostly below about 43%
Each line names hits and unclear results; the compound was inactive in the other large screens. Compounds with a hit are over-represented: about 22% of the library has one in this group of screens. Unless noted, the call rests on the fitted dose curve; in most records, active means well fitted inhibition curve with a large enough effect; inconclusive means small, poorly fitted or top-dose-only effect, or another doubt; inactive means no such curve, though single readings can be large or run the other way.

Cc1ccc(Cn2ccnc2C(=O)Nc2ccccc2)cc1	Cycloheximide cs 27, Shiga inhibitor 87
Cc1noc(C)c1S(=O)(=O)NCc1ccc(CN(C)C)cc1	none (no result: Cycloheximide cs, LmPK inhibitor, Shiga inhibitor)
COc1ccc(Oc2coc3cc(OC(=O)/C=C/c4ccccc4)ccc3c2=O)cc1	none
COc1ccc(NC(=O)C2=Cc3cccc(OC)c3OC2)cc1	Cycloheximide cs 31.1, Shiga inhibitor 59.8
O=C(N/N=C\c1cccnc1)c1ccc(Cl)cc1Cl	Cycloheximide cs 31, Pf growth 96h inconclusive, Shiga inhibitor 54
CSc1ccc(CCNC(=O)CN2C(=O)CCSc3ccccc32)cc1	none
CC(C)CNC(=O)c1cc(-c2ccco2)on1	Cycloheximide cs 35, Shiga inhibitor active
Cc1ccc(NC(=O)Cc2nnc(SCC(=O)NC3CCCC3)n2C)c(C)c1	none
N#Cc1ccccc1S(=O)(=O)c1ccccc1C(=O)Nc1ccccc1	none
CC1COC(=O)O1 (configuration not stated)	none (no result: Pf growth 48h, LmPK inhibitor, Pf growth 96h)
O=C(CSc1nc2ccccc2n1CCc1ccccc1)c1ccc(O)c(O)c1	Cycloheximide cs 12, Pf growth 96h inconclusive
Cc1c(C(=O)N(Cc2ccncc2)CC2CCCO2)oc2c(F)cccc12 (configuration not stated)	Pf growth 96h 10µM
CN1CCN(C(=O)C2=C[C@@H](c3ccccc3)C[C@@H](OCCCCO)O2)CC1	none
Cc1nc2ncnn2c(C)c1CCC(=O)NCCC1=CCCCC1	Pf growth 48h inconclusive, Pf growth 96h inconclusive
COc1cc(C(=O)OCC(=O)N2CCOCC2)c([N+](=O)[O-])cc1OC	none
COc1cccc(C(=O)OCC(=O)c2c[nH]c3ccccc23)c1O	Cycloheximide cs 34, Shiga inhibitor 93
CC1=Nc2ccccc2/C1=C\c1nc(-c2ccc(C(F)(F)F)cc2)oc1O	none
Cc1cc(OCC(=O)OCC(=O)NCc2ccc3c(c2)OCO3)ccc1Cl	none (no result: Cycloheximide cs, LmPK inhibitor, Shiga inhibitor)
CCOC(=O)/C(C)=N/Nc1nc(-c2ccc(NC(C)=O)cc2)cs1	Pf growth 48h inconclusive, Cycloheximide cs 18.4, Pf growth 96h 10.4µM
CCOc1cc(C2NN=C(c3ccccc3)S2)ccc1OCc1ccccc1Cl (configuration not stated)	Cycloheximide cs 45, Shiga inhibitor 66
O=C(Nc1nc2c(F)cc(F)cc2s1)c1ccccn1	Cycloheximide cs 35, LmPK inhibitor inconclusive, Pf growth 96h inconclusive, Shiga inhibitor 95
COc1ccc(OC)c(NC(=O)c2ccc(CN(c3cc(Cl)ccc3C)S(=O)(=O)c3ccccc3)cc2)c1	Pf growth 48h 1.47µM, Pf growth 96h inconclusive
Cc1ccc2nc(-c3ccccc3N)[nH]c2c1	Cycloheximide cs 41, LmPK inhibitor inconclusive
CCOC(=O)c1sc2nc(SCC#N)n(CCCN3CCCC3=O)c(=O)c2c1C	Pf growth 48h 10µM, Pf growth 96h inconclusive
Cc1c(C(=O)NCC2COc3ccccc3O2)oc2ccc(S(=O)(=O)N(C)C3CCCCC3)cc12 (configuration not stated)	Pf growth 48h 9.28µM (no result: Pf growth 96h)
O=C(CSc1cccc[n+]1[O-])Nc1c(Br)cc([N+](=O)[O-])cc1Br	Pf growth 48h inconclusive
CC(=O)Nc1ccc(/C(C)=N/NC(=O)c2ccncc2)cc1	none
O=C(N/N=C/c1cccc(F)c1)c1csc2c1CCCC2	Cycloheximide cs 55.2, Shiga inhibitor 94.7
CCCSc1nsc(NC(=O)Nc2ccc(F)cc2F)n1	Pf growth 48h inconclusive, Cycloheximide cs 23, Pf growth 96h inconclusive, Shiga inhibitor 36
O=C(CCc1nc2ccccc2c(=O)[nH]1)Nc1ccc(F)cc1	none
Cc1ccc2nc(-c3cc(-c4ccccc4)no3)cn2c1	Cycloheximide cs 49, Shiga inhibitor 114
CCOc1ccc(CC(=O)N/N=C/c2sccc2C)cc1	none
COc1cc(C(=O)ON=C2C3CC4CC(C3)CC2C4)cc(OC)c1OC	Pf growth 48h 1.17µM, Pf growth 96h 1.47µM
O=C(c1ccc(F)cc1)c1ccc(N2CCCC2)cc1	Pf growth 48h inconclusive, Cycloheximide cs 63, Pf growth 96h inconclusive, Shiga inhibitor 151
Cc1ccc(NC(=O)CN(C)C(=O)CSc2nc3ccccc3o2)cc1	none
CCOC(=O)c1sc(NC(=O)Nc2ccc(Cl)cc2)cc1C	Pf growth 48h 4.1µM, Cycloheximide cs 46, Pf growth 96h inconclusive, Shiga inhibitor 67
COc1ccc(NC(=O)/C(C#N)=C\c2ccc(Br)o2)cc1	Cycloheximide cs 22.3
O=C(CSc1n[nH]c(=O)n1Cc1ccccc1)Nc1ccc(F)c(F)c1F	none
COCCNC(=O)/C(C#N)=C/c1ccc(SC)cc1	Cycloheximide cs 30, Shiga inhibitor 65
CN1CCN(C(=O)c2cc(COc3ccc(F)cc3Cl)on2)CC1c1ccccc1 (configuration not stated)	Pf growth 48h inconclusive, Pf growth 96h inconclusive
CN(CCOc1ccc(Cl)cc1)C(=O)C1CCN(C(=O)c2ccc(F)cc2)CC1	Pf growth 48h inconclusive, Pf growth 96h inconclusive
Cc1c(NC(=O)C2C3C=CC(C3)C2C(=O)O)c(=O)n(-c2ccccc2)n1C (configuration not stated)	none (no result: Pf growth 48h)
CC1Nc2ncnc(N3CCN(c4ccccc4)CC3)c2N(Cc2ccc(Cl)cc2)C1=O (configuration not stated)	Pf growth 48h 8.3µM, Pf growth 96h 13µM (no result: Cycloheximide cs, LmPK inhibitor, Shiga inhibitor)
CCCNS(=O)(=O)c1cc(Cl)ccc1OC	none
COC(=O)c1ccccc1NC(=O)[C@@H]1CCC(=O)N1C1OC(=O)c2c1ccc(OC)c2OC (some centres not stated)	none
COc1ccc(NS(=O)(=O)c2cccc(NC(=O)c3ccc(S(=O)(=O)N4CCCCCC4)cc3)c2)cc1	Pf growth 48h inconclusive, Pf growth 96h 13µM
O=C(NCCc1ccccc1)c1cccs1	Cycloheximide cs 29 (no result: Pf growth 48h)
NC(=O)c1ccc(NC(=O)CCN=C2NS(=O)(=O)c3ccccc32)cc1	Pf growth 96h inconclusive (no result: Cycloheximide cs, LmPK inhibitor, Shiga inhibitor)
CCOC(=O)C1=C(C)N=c2s/c(=C/c3ccc(OCC(=O)O)cc3)c(=O)n2C1c1ccc(OC)cc1OC (configuration not stated)	Pf growth 48h 0.465µM, Pf growth 96h 1.17µM (no result: Shiga inhibitor)
C/C(CC(=O)Nc1ccc2c(c1)OCO2)=N\NC(=O)c1ccc(N)cc1	Cycloheximide cs 22, Shiga inhibitor 53
CCOC(=O)c1sc(NC(=O)c2c(C)nn(Cc3ccccc3)c2C)cc1C	Pf growth 48h 9.3µM
Cc1nn(CCOc2ccccc2)c(=O)n1-c1ccccc1	Cycloheximide cs 29, Shiga inhibitor 38
COCCCNC(=O)c1cc(-c2cccnc2)nc2ccccc12	Pf growth 96h inconclusive
Cc1cc(Cl)c2oc(C(=O)N(C)C3CCOC3)c(C)c2c1 (configuration not stated)	Cycloheximide cs 36, Shiga inhibitor 55
CCOCC(=O)Nc1nc2ccc(OC)cc2s1	Cycloheximide cs 52.6, LmPK inhibitor inconclusive, Shiga inhibitor 67.1 (no result: Pf growth 96h)
